From PubChem
Tau fibril FP: blocks human tau fibril formation measured by polarization; P10636; K18 P301L tau heparin fibrillization, Alexa594 FP, 6 h; Potency, µM (doses to about 57.7 µM), without a hit: at the highest dose activity, negative = inhibition, actives largely listed as inhibitors; 280,000 compounds, 0.39% hits; AID 1468; note: nearly all actives have a fitted effect of over 55% in size
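Recombinant K18 P301L […], labeled with Alexa 594 at 0.24 uM over 15 uM unlabeled; heparin inducer 20 uM final; 37 C, 6 hr; FP endpoint.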
Tau fibril ThT: tau fibrillization inhibition (ThT binding); Potency, µM (highest dose often 57.4 µM), for inactives: top-dose activity, negative = inhibition, hits mostly inhibitors; 270,000 compounds, 2.1% hits; P10636; recombinant tau K18 P301L, heparin-induced fibrillization, ThT fluorescence; note: nearly all actives have a fitted effect of over 55% in size
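Heparin-induced fibrillization of the P301L-mutant K18 repeat-domain fragment of human tau was followed by ThT binding in quantitative high-throughput format.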
ALDH1A1 inh: ALDH1A1 (human) enzyme inhibition | P00352 | Purified ALDH1A1, NADH fluorescence, propionaldehyde substrate | Potency, µM (doses to about 75.3 µM), inactives show top-dose activity, negative = inhibition, most hits filed as inhibitors | 220,000 compounds, 7.3% hits; active = well fitted inhibition curve with a large enough effect, not every such curve was filed as active; inconclusive = small, poorly fitted or top-dose-only effect, or another doubt; inactive = no such curve, though single readings can be large or run the other way;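 note: plate controls were no enzyme wells and a reference inhibitor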
NPSR antagonist: neuropeptide S receptor (human) antagonism, cAMP. CHO-NPSR cells, cAMP TR-FRET, antagonist mode. Q6W5P4. 220,000 compounds, 1% hits. AID 1461. Potency, µM (top dose mostly 38.3 µM), for inactives: at the highest dose activity change, negative = inhibition, usual class: inhibitors; note: nearly all actives have a fitted effect of over 50% in size
Target sequence (Q6W5P4 whole entry, looked up): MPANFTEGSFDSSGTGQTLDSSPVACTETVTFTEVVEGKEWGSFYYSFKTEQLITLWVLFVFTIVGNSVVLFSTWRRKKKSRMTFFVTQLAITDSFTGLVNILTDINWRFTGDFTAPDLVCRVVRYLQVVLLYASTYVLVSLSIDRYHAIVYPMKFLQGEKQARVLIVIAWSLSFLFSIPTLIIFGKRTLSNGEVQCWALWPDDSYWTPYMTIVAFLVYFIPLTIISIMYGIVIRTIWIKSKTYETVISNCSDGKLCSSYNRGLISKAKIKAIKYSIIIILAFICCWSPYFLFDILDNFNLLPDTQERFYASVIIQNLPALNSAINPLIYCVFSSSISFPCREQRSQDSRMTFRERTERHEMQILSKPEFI
HPGD inh: blocks human HPGD enzyme activity; P15428; AID 894; Potency, µM, inactives show at the top dose activity change, negative = inhibition, actives largely listed as inhibitors; purified HPGD, NADH fluorescence kinetic, PGE2 substrate; 150,000 compounds, 4.3% hits; active = well fitted inhibition curve with a large enough effect, not every such curve was filed as active; inconclusive = small, poorly fitted or top-dose-only effect, or another doubt; inactive = no such curve, though single readings can be large or run the other way
Target sequence (P15428 whole entry, looked up): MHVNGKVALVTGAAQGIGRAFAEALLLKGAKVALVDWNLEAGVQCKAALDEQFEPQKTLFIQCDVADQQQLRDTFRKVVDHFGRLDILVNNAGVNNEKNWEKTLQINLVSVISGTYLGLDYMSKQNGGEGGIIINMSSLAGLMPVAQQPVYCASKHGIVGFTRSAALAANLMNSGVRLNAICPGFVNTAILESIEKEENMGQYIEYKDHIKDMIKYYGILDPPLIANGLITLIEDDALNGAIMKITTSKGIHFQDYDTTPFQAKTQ
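NADH formation kinetics: reaction with 30 uM PGE2 and 1 mM NAD+ (final), 20 nM enzyme, Tris-HCl pH 8 with Tween 20, after 15 min compound preincubation at room temperature. Fluorescence change, last versus first of five reads.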
Tau fluor counter: counter-screen for tau fibril formation inhibitors; tau K18 P301L (four-repeat tau fragment) Alexa594 fluorescence, heparin fibrillization; Potency, µM (highest dose often 57.7 µM), for inactives: at the top dose activity change, negative = decrease; 280,000 compounds, 0.93% hits; AID 1463; note: nearly all actives have a fitted effect of over 55% in size
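Human K18 P301L tau (15 uM unlabeled plus 0.24 uM Alexa 594-labeled, final) in 100 mM sodium acetate pH 7 was mixed with compound and 20 uM heparin and incubated 6 hr at 37 C.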
* marks the source's active call; other numbers are inactive results; [ ] = remark or other dose. Shown are actives, neighbours in structure and some others; about 9.5% of the full set was active somewhere. Unless noted, calls come from the whole dose curve; as a rule, active = well fitted curve in the direction sought with a large enough effect; inconclusive = small, poorly fitted or top-dose-only effect, or another doubt; inactive = no such curve, though single readings can be large; an effect the other way counts as inactive or inconclusive. Unless noted, % is set by controls: 0 for no effect and ±100 for the full control effect; potency is the fitted concentration of half-maximal effect.

Screening O=c1c(Cl)c(O)c2cccc3c4ccccc4n1c23 returned Tau fibril FP inconclusive, Tau fibril ThT 14µM*, ALDH1A1 inh inconclusive, NPSR antagonist -39%, HPGD inh inconclusive and Tau fluor counter inconclusive.
Screening Cc1nn(-c2nnc(NCc3ccccc3)nn2)c(C)c1Br returned Tau fibril FP 10%, Tau fibril ThT 14µM*, ALDH1A1 inh 28µM*, NPSR antagonist -6%, HPGD inh 14µM* and Tau fluor counter inconclusive.
`COc1ccc2oc(=O)c(C(=O)NCCc3c(C)[nH]c4c(C)cccc34)cc2c1` gave Tau fibril FP 11%, Tau fibril ThT inconclusive and Tau fluor counter 16µM*[quencher].
`CN1CCc2nc(SCC(=O)Nc3cccc(F)c3)c(C#N)c(-c3cccs3)c2C1` gave Tau fibril FP -13%, Tau fibril ThT 14µM*, ALDH1A1 inh 8.9µM*, NPSR antagonist inconclusive, HPGD inh -25% and Tau fluor counter 16µM*[quencher].
For CCCCn1cc(S(=O)(=O)c2ccc(C)c(C)c2)c(=O)c2cc(F)c(N3CCN(C)CC3)cc21 the results were Tau fibril FP 3%, Tau fibril ThT 2% and Tau fluor counter 3%.
For Cn1c(SCC(=O)N/N=C/c2ccncc2)nc2ccccc21 the results were Tau fibril FP 2%, Tau fibril ThT -14%, NPSR antagonist -5% and Tau fluor counter -14%.
For CC1Cc2ccccc2N1C(=O)CSc1nc2ccccc2s1 (stereo unspecified) the results were Tau fibril FP -1%, Tau fibril ThT inconclusive, ALDH1A1 inh -5%, NPSR antagonist -21%, HPGD inh -17% and Tau fluor counter -16%.
COc1ccc(CN2C(=O)/C(=C/c3ccncc3)SC2=S)cc1 was read as Tau fibril FP 1%, Tau fibril ThT inconclusive, ALDH1A1 inh 10µM*, NPSR antagonist -17%, HPGD inh -20% and Tau fluor counter -25%.
For COc1ccc(NC(=O)CN2CCN(CC(=O)Nc3ccccc3F)CC2)c(OC)c1 the results were Tau fibril FP -4%, Tau fibril ThT -12%, ALDH1A1 inh 18µM*, NPSR antagonist -8%[46.1 µM], HPGD inh -16% and Tau fluor counter 0%.
For CC(=O)Nc1ccc2nc(NC(=O)c3cccs3)sc2c1 the results were Tau fibril FP -4%, NPSR antagonist -5% and Tau fluor counter -6%.
`COc1ccc(C(C#N)c2ccc(Cl)nn2)cc1` (stereo unspecified) gave Tau fibril FP -4%, Tau fibril ThT -8%, ALDH1A1 inh inconclusive, NPSR antagonist 15% and Tau fluor counter -4%.
For CCc1ccc(NC(=O)Cn2c(=O)n(Cc3ccco3)c(=O)c3cccnc32)cc1 the results were Tau fibril FP -19%, Tau fibril ThT 12% and Tau fluor counter -22%.
O=Cc1sc(=O)n(Cc2cccc(C(=O)O)c2)c1Cl was read as Tau fibril FP 10µM*, Tau fibril ThT 13µM*, NPSR antagonist -59% and Tau fluor counter -9%.
For COc1cc(N2CCCC2)c(OC)cc1/C=C1/NC(=S)NC1=O the results were Tau fibril FP -6%, Tau fibril ThT 11µM*, ALDH1A1 inh 6%, NPSR antagonist -25%, HPGD inh -5% and Tau fluor counter inconclusive.
Screening COCCn1c(SCC(=O)c2c(-c3ccccc3)n(C)c3ccccc23)nnc1-c1ccncc1 returned Tau fibril FP 4%, Tau fibril ThT -14%, ALDH1A1 inh 20µM*, NPSR antagonist 9%, HPGD inh -9% and Tau fluor counter -1%.
Screening O=C(CCN1C(=O)/C(=C/C=C/c2ccccc2)SC1=S)Nc1nc2ccccc2s1 returned Tau fibril FP 5%, Tau fibril ThT 3.5µM*, ALDH1A1 inh -10%, NPSR antagonist -15%, HPGD inh -3% and Tau fluor counter -22%.
Screening Cn1nc(C(C)(C)C)cc1C(=O)Nc1nc2c(s1)C(=O)CC(C)(C)C2 returned Tau fibril FP 0%, Tau fibril ThT -18%, ALDH1A1 inh 14µM*, NPSR antagonist 16%[46.1 µM], HPGD inh -11% and Tau fluor counter -11%.
Cc1cccn2cc(CCNS(=O)(=O)c3cccc([N+](=O)[O-])c3)nc12 was read as Tau fibril FP -1%, NPSR antagonist 5% and Tau fluor counter -9%.
CCn1nc([N+](=O)[O-])c(C(C#N)c2nc3cc(C(F)(F)F)ccc3s2)c(Cl)c1=O (stereo unspecified) was read as Tau fibril FP 20µM*, Tau fibril ThT 4.5µM*, ALDH1A1 inh 0.4µM*, NPSR antagonist inconclusive, HPGD inh inconclusive and Tau fluor counter 6.3µM*[quencher].
`Cc1ccc(CCNC(=O)c2ccc(Cn3c(=O)c4cccn4c4cccnc43)cc2)cc1` gave Tau fibril FP -15%, Tau fibril ThT 16% and Tau fluor counter -6%.
CC(C)(Oc1ccc(Br)cc1)C(=O)Nc1cc(-c2nc3ccccc3[nH]2)ccc1Cl was read as Tau fibril FP 16µM*, Tau fibril ThT -1% and Tau fluor counter inconclusive.
Screening N=C1C(c2nc3ccccc3s2)=C(O)CN1Cc1ccco1 returned Tau fibril FP -9%, Tau fibril ThT inconclusive, ALDH1A1 inh 22µM*, NPSR antagonist -27%[46.1 µM], HPGD inh inconclusive and Tau fluor counter -20%.
CC(OC(=O)c1oc2ccccc2c1CSC1CCCCC1)C(=O)NC(N)=O (stereo unspecified) was read as Tau fibril FP -6%, Tau fibril ThT 8%, ALDH1A1 inh 2µM*, NPSR antagonist -1%, HPGD inh -17% and Tau fluor counter -4%.
Screening COc1ccc(O[C@H]2C=C[C@@H](c3ccccc3)O[C@H]2COC(=O)CC/C(C)=N\OC[C@@H](O)[C@H]2O[C@H]3OC(C)(C)O[C@H]3[C@@H]2O)cc1 returned Tau fibril FP -15%[11.6 µM], Tau fibril ThT -15%[11.5 µM], ALDH1A1 inh 8%[13.5 µM] and Tau fluor counter -28%[11.6 µM].
Screening COc1ccc(CC(=O)NNS(=O)(=O)c2ccc(F)cc2)cc1OC returned Tau fibril FP -3%, Tau fibril ThT -11%, ALDH1A1 inh 2%, NPSR antagonist -5% and Tau fluor counter -11%.
For CN(N=Nc1ccc([N+](=O)[O-])cc1)c1ccccc1 the results were Tau fibril FP -4%, Tau fibril ThT inconclusive, ALDH1A1 inh -9%, NPSR antagonist 5%, HPGD inh -7% and Tau fluor counter -24%.
